Screening results as filed in PubChem BioAssay.
GDH-TPI counter: GDH-TPI coupling enzyme inhibitors, primary screen, artefact control for M. tuberculosis FBA inhibitor project, biochemical, absorbance, full deck. inhibition, % at 4.8 µM. AID 588335, 2011. GDH-TPI coupled enzyme counterscreen, NADH absorbance. actives 1.2% (n = 360,000);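 also: 0% = DMSO wells and 100% = wells lacking the enzyme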
CCHF vOTU inh: CCHFV vOTU protease inhibitors, primary screen, biochemical, Pep-AMC substrate, fluorescence; inhibition, % at 11.5 µM; actives 0.55% (n = 370,000); AID 651958, 2012; also: 0% = vehicle wells with enzyme and 100% = no enzyme wells
RecA splice inh: Mtb RecA intein splicing inhibitors, primary screen, biochemical, fluorescence, HTS; Protein RecA (Mycobacterium tuberculosis (strain ATCC 25618 / H37Rv)), P9WHJ3; cell-free RecA intein splicing; inhibition, % (concentration not given with the values); actives 0.75% (n = 290,000); in the data active = inhibition above about 30%;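 also: 0% = vehicle wells and 100% = reference inhibitor control wells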
Target sequence (P9WHJ3 whole entry, looked up, canonical isoform): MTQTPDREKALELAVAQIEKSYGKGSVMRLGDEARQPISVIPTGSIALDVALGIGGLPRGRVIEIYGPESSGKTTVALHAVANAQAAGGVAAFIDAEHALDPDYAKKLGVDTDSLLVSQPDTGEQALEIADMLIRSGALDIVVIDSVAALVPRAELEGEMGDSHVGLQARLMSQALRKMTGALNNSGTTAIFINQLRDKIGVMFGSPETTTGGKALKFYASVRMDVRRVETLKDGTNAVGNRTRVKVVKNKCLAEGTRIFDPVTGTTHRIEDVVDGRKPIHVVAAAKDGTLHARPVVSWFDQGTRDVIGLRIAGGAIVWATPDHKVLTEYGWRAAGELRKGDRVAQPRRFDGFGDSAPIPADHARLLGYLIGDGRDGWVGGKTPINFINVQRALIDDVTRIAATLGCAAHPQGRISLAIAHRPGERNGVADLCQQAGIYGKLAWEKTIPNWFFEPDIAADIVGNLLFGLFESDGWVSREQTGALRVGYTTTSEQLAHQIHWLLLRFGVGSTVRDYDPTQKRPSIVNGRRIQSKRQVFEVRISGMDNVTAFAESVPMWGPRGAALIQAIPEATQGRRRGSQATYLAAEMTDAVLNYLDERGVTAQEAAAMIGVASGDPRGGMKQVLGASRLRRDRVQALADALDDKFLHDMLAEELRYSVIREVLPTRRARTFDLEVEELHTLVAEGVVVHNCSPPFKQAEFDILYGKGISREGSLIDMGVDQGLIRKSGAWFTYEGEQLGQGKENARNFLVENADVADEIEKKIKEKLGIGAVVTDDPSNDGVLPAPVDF
FBA Mtb inh: Mtb FBA enzyme inhibitors, primary screen, biochemical, fluorescence, strain H37Rv | Fructose-bisphosphate aldolase (Mycobacterium tuberculosis (strain ATCC 25618 / H37Rv)), … | purified M. tuberculosis FBA, fluorescence read-out | inhibition, % at 1 µM | actives 2.3% (n = 360,000) | AID 588726, 2011; in the data active = inhibition above about 27%;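 also: 0% = vehicle and 100% = reference inhibitor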
* = called active by the depositor; · = no result shown; + = active, no number. A selection: hits, their analogues and other compounds. The true share with any hit is near 4.2%. Rule as the data show it, unless noted: active = inhibition above about 30%; inactive = the rest.

SMILES	GDH-TPI counter	CCHF vOTU inh	RecA splice inh	FBA Mtb inh
CCN(C(=O)COC(=O)C1CC1)c1c(N)n(Cc2ccccc2)c(=O)[nH]c1=O	5	4	·	4
COc1ccc(-c2ccc3oc(-c4ccc(OC)cc4)c(C#CCO)c3c2)cc1	31*	-1	1	16
O=C1OC(/C=C/c2ccccc2)=NC/1=C/C=C/c1ccccc1	32*	-8	3	0
O=C1Nc2ccccc2/C1=C/c1cnc[nH]1	31*	2	3	-6
N/C(=N\N=C\c1cccs1)SC1CC(=O)N(c2ccc(Br)cc2)C1=O (centres undefined)	32*	28	-2	-1
COc1cccc(CNC(=O)CCS(=O)(=O)c2cc3c(cc2C)NC(=O)CO3)c1	17	2	4	2
Nc1c(Cl)ncnc1N/N=C/c1cccnc1	40*	-12	-4	2
CC(O)/C=C/C1OC(=O)CC1Nc1ccc(C=O)cc1 (centres undefined)	34*	6	-3	0
Cn1c(N)c(C(=O)CSc2n[nH]c(N)n2)c(=O)n(C)c1=O	2	15	·	3
COCCCNC(=O)c1ccc2c3c(onc13)-c1ccccc1C2=O	2	·	37*	-1
CC(=Cc1cccs1)C(=O)c1ccccc1	32*	-16	·	-1
COc1ccc(-c2c(C#Cc3ccsc3)c3cc(-c4ccc5c(c4)OCCO5)ccc3n2C)cc1	42*	-5	·	19
N#CCCN(C(=O)CCl)c1cccc(Cl)c1	-2	7	45*	-2
CCOC(=O)C1CCCN(C(=O)c2cc3ccccc3cc2OC)C1 (centres undefined)	14	-8	·	5
O=C(Nc1nnc([C@H]2C[C@H](O)[C@@H](CO)O2)s1)c1cccc(Oc2ccccc2)c1	23	-8	·	3
Cc1cc(NCCO)c2ccccc2n1	7	1	0	0
CC1(C)CC(=O)C2=C(C1)Nc1[nH]n(-c3ccccc3)c(=O)c1C2c1ccc2c(c1)OCO2 (centres undefined)	24	4	69*	-1
CN1/C(=C/C(=O)C2CC2)C(C)(C)c2ccccc21	24	1	3	6
CN1/C(=C/C(=O)COC(=O)CN2C(=O)C3CC=CCC3C2=O)C(C)(C)c2ccccc21 (centres undefined)	30	-4	·	6
O=C(NCc1cccs1)c1ccc(CS(=O)Cc2cccc(Cl)c2)o1 (centres undefined)	-1	7	-2	1
CCCC(NC(=O)COc1cc2c(c3oc(=O)cc(C)c13)CCC(C)(C)O2)C(=O)O (centres undefined)	8	-81	-2	128*
CCOC(=O)Cc1c(C)c2c(O)cc(O)cc2oc1=O	19	-159	-135	121*
O=c1[nH]c(NCCCO)nc2c1C1(CCCC1)Cc1ccccc1-2	4	-151	-1	184*
CC(C)(C)c1ccc(C(=O)OCC(=O)N2CCC(c3ccccc3)=N2)cc1	7	-2	·	-1
CCOc1ccccc1NC(=O)c1cc(C(=O)c2cc(Br)ccc2O)coc1=N	31*	21	-1	4
SMILES	GDH-TPI counter	CCHF vOTU inh	RecA splice inh	FBA Mtb inh
COc1ccc(-c2nc(SCC(=O)NC3CCCCC3)n[nH]2)cc1	-8	-8	2	0
O=C(Cn1nc(-c2cccc(Cl)c2)ccc1=O)NCC1COCCO1 (centres undefined)	-2	-9	5	1
O=C(Oc1ccc(C(=S)N2CCOCC2)cc1)c1ccc([N+](=O)[O-])cc1[N+](=O)[O-]	9	-17	46*	0
CCC(=O)Nc1nc(C)c(-c2csc(Nc3ccccn3)n2)s1	40*	9	-2	5
C=CCOC(=O)C1=C[C@@H](c2csc3ccccc23)[C@H](CCCO)[C@@H](OCC)O1	13	3	6	4
CN(C)C(=O)/C(=C/c1ccc(-c2cccc([N+](=O)[O-])c2)o1)NC(=O)c1ccccc1	53*	0	1	-3
CC(=O)Nc1ccc(/C=N/NC(=O)c2cccc(S(=O)(=O)N3CCOCC3)c2)cc1	36*	7	-3	1
COc1cc(/C=C/C(=O)c2ccc3c(c2)OCCO3)cc(OC)c1OC	37*	15	4	-3
CCc1nc(N2CCCC2)c(C#N)c2c1CCCC2	13	5	11	10
CC(C)[C@H]1COC(NC2=N[C@@H](C(C)C)CO2)=N1	-1	2	1	1
Cc1ccc(S(=O)(=O)Oc2ccccc2/C=N/Nc2ccc(C(=O)O)cc2)cc1	51*	19	6	12
NC(N)=NCCC[C@H](NC(=O)OCc1ccccc1)C(=O)O	-8	6	-2	-2
CCOC(=O)Nc1ccc2c(CN(C)Cc3ccc(F)cc3)cc(=O)oc2c1	-5	-20	0	14
CN(C)Cc1c(O)ccc2c(=O)c(-c3ccccc3Cl)c(C(F)(F)F)oc12	36*	-4	·	2
Cc1ccc(NCC(=O)N/N=C/c2cccn2C)cc1	35*	1	1	0
COc1ccc2nc(-c3ccc(CN4CCC5(CC4)CNc4ccccc45)cc3)c(-c3ccccc3)nc2c1	·	5	·	·
Cc1ccc(-c2cc(C(=O)O)c3ccccc3n2)s1	15	-289	-15	+
O=C(NCc1ccccc1)C1CCC(=O)N(CCCN2CCCC2=O)C1 (centres undefined)	9	-9	-1	-1
O=C(N/N=C/c1c(O)n(C2CCCCC2)c(=S)[nH]c1=O)c1ccccc1	14	-8	15	3
COc1cc2c(cc1OC)-c1cc(NC3CCCCCC3)nc(=O)n1CC2	31*	-13	4	15
O=C(C1CCCN(S(=O)(=O)c2ccc([N+](=O)[O-])cc2)C1)N1CCN(Cc2ccccc2)CC1 (centres undefined)	·	3	·	·
Cc1ccc(CCNc2ccc3ccccc3c2)cn1	12	-2	38*	3
O=C(CNC(=O)c1ccccc1)N/N=C/C=C/c1ccccc1	11	4	0	-2
COCCOc1ccc(C(F)(F)F)cc1NC(=O)COC(=O)C12CC3CC(CC(O)(C3)C1)C2	2	7	0	3
COc1ccc(OC)c2c(C)cc(N3CCCN(C)CC3)nc12	-1	-23	0	31*
SMILES	GDH-TPI counter	CCHF vOTU inh	RecA splice inh	FBA Mtb inh
COc1ccc(Nc2nc(N3CCOCC3)nc(N3CCOCC3)n2)cc1Cl	-4	-11	2	4
O=C(/C=C/c1cccc([N+](=O)[O-])c1)c1ccc([N+](=O)[O-])o1	41*	-5	6	4
S=c1nc(-c2ccccc2)n(CCCn2ccnc2)c2c1CCCC2	41*	12	1	1
O=C(Nc1ccc2nn(-c3ccccc3)nc2c1)c1ccc(Br)o1	23	-12	4	8
COc1ccccc1NC(=O)CN(Cc1ccco1)C(=O)c1ccc(Cl)nc1	0	3	-5	6
O=C(COc1ccc2c3c(c(=O)oc2c1)CCC3)NCc1cccnc1	16	-14	1	26
COC(=O)c1cccc(OCC(C)CN2CCC(C(O)(c3ccccc3)c3ccccc3)CC2)c1 (centres undefined)	·	-1	·	·
